{"source": "PubChem BioAssay AID485364", "about": "(National Center for Advancing Translational Sciences (NCATS), 2010)", "note": "Hit rate of the full screen: of about 360,000 compounds, about 11,000 (3.1%) were called active. Not shown: some 4% with an inconclusive outcome. The sample as a whole holds a higher share of actives than the screen did. Values without a mark were called inactive. Calls come from the whole dose curve; as a rule, active = well fitted inhibition curve with a large enough effect; inconclusive = small, poorly fitted or top-dose-only effect; inactive = no such curve, though single readings can be large or run the other way."}
{"biological_target": "Schistosoma mansoni thioredoxin glutathione reductase (TGR) (UniProt Q962Y6)", "test": "qHTS Assay for the Inhibitors of Schistosoma Mansoni Peroxiredoxins; note: nearly all actives have a fitted effect of over 60% in size; note: potency is the fitted concentration of half-maximal effect; for activity change, negative = inhibition: % is set by controls: 0 for no effect and ±100 for the full control effect", "details": "purified TGR, DTNB reduction, TNB absorbance 405 nm; series mostly up to 114 µM; activity change, negative = inhibition: at the top concentration", "excerpt": "Schistosomiasis is a major neglected tropical disease that currently affects over 200 million. It is caused by different species of flatworms, such as Schistosoma mansoni. Over the last century, drugs to treat the disease have evolved from potassium antimonyl tartrate, artemisinin, oxamniquine, to praziquantel, with praziquantel remaining the universally-used single drug of choice over the past three decades. However, transmission rates have changed little with praziquantel, and there is evidence for the development of drug resistant parasites. Because there is currently no suitable alternative therapy available, there is an urgent need to identify new targets and drugs for schistosomiasis treatment. Thioredoxin glutathione reductase (TGR), one uniquely positioned S. mansoni enzyme, has been identified as a major component of the worms' distinct and compressed antioxidant \"firewall\". TGR is a multifunctional enzyme that catalyzes the interconversion between reduced and oxidized forms of both glutathione (GSH) and thioredoxins, thus making it an attractive new antiparasitic target. Recently, a quantitative high-throughput screen of the NIH Molecular Libraries Small Molecule Repository (MLSMR, ~71K at the time of the screen in 2007) was performed using an assay that targeted both TGR and peroxiredoxin2 (Prx2, an H2O2-reducing enzymatic component of the S. mansoni redox \"firewall\") by following the decrease of NADPH fluorescence. […] Additional mechanistic link between exogenous NO donation and parasitic injury for the oxadiazole-2-oxide class of compounds was also expanded and better defined. Although the screen addressed both TGR and Prx2, the assay required post-screen target deconvolution for further characterization of the actives. In addition, the fluorescence assay was also subject to fluorescence interference from compound library members. We have developed a 1536-well-based kinetic HTS assay to address TGR alone. The assay followed the reduction of 5, 5'-dithiobis (2-nitrobenzoic acid) (DTNB) (Ellman's reagent) by NADPH and measured the increase in absorbance at 412 nm of the reaction product, TNB. […] This assay format can be used to screen the current MLSMR collection (with >300K compounds available) to find novel TGR inhibitors. Furoxan is a good choice to serve as a positive control in the primary HTS assay.\nThree microliters of reagents (100 uM NADPH and 20 nM TGR or 100 uM NADPH as no-enzyme control) were dispensed into 1,536-well black clear-bottomed plates. Compounds (23 nL) were transferred via Kalypsys pin tool equipped with 1536-pin array (10 nL slotted pins, V&P Scientific, San Diego, CA). The plates were then be incubated for 15 min at room temperature, and 1 uL aliquot of 500 uM NADPH were added, immediately followed by a 1 uL aliquot of 15 mM DTNB to start the reaction. The plate was transferred to a ViewLux high-throughput CCD imager (Perkin-Elmer, Wellesley, MA) where kinetic measurements of the TNB absorbance were acquired using a 405 excitation filter. Throughout the screen, reagent bottles and all liquid lines were made light-tight to minimize reagent degradation. All screening operations were performed on a fully integrated robotic system (Kalypsys, San Diego, CA) containing one RX-130 and two RX-90 anthropomorphic robotic arms (Staubli, Duncan, SC). Library plates were screened starting from the lowest and proceeding to the highest concentration, and a \"double-dipping\" step of the highest concentration was required to access higher concentrations of compounds. Vehicle-only plates, with DMSO being pin-transferred to the entire column 5-48 compound area, were inserted uniformly at the beginning and the end of each library in order to monitor for and record any shifts in the background, which can be affected by reagent dispensers or loss in enzyme activity overtime. […]", "units": {"activity change, negative = inhibition": "%"}}
{"compound": "CC(C)c1ccc(OCC(=O)N(Cc2ccc(N(C)C)cc2)C2CCS(=O)(=O)C2)cc1", "note": "(configuration not stated)", "activity change, negative = inhibition": 1.54}
{"compound": "Cc1ccc(-c2nn3c(=O)cc(CN4CCN(C(=O)Nc5cccc(C(F)(F)F)c5)CC4)nc3s2)cc1", "activity change, negative = inhibition": 8.52}
{"compound": "Cc1cc(C)nc(NS(=O)(=O)c2ccc(NC(=O)c3cc(=O)c4ccc(C)c(C)c4o3)cc2)n1", "activity change, negative = inhibition": 8.3}
{"compound": "Cc1onc(-c2c(Cl)cccc2Cl)c1C(=O)c1c[nH]c(C(=O)NC2CC2)c1", "activity change, negative = inhibition": -6.99}
{"compound": "CCCN(CCC)C(=O)Cn1c(=O)n(-c2ccc(Cl)cc2)c(=O)c2c3c(sc21)CCCCC3", "activity change, negative = inhibition": 6.95}
{"compound": "O=C(NCc1ccco1)C1CCCN(S(=O)(=O)c2cnc[nH]2)C1", "note": "(configuration not stated)", "activity change, negative = inhibition": 0}
{"compound": "O=C(O)CCCC(=O)N1N=C(c2ccco2)CC1c1ccco1", "note": "(configuration not stated)", "activity change, negative = inhibition": -32.6}
{"compound": "COc1ccc(N2C(=O)CC(Sc3n[nH]c(-c4ccc(C)cc4)n3)C2=O)cc1", "note": "(configuration not stated)", "Potency": "0.708 µM (active)"}
{"compound": "CSc1nc(-c2ccc(F)cc2)nc2c1Cc1c(CO)cnc(C)c1O2", "activity change, negative = inhibition": -3.94}
{"compound": "CCN(Cc1ccccc1)C(=O)c1cn(-c2cccc(OC)c2)c(=O)c2ccccc12", "activity change, negative = inhibition": -14.9}
{"compound": "O=C1CC(c2ccccc2)C(=O)N1c1cccc(O)c1", "note": "(configuration not stated)", "activity change, negative = inhibition": -8.38}
{"compound": "CCN(CC(=O)NC(=O)NCc1ccccc1)Cc1nc2ccccc2c(=O)[nH]1", "Potency": "89.1 µM (active)"}
{"compound": "CCOC(=O)C(=CNc1cccc(C)n1)C(=O)OCC", "activity change, negative = inhibition": 6.03}
{"compound": "Clc1cccc(-c2nc3nc4ccccc4nc3n2Cc2ccco2)c1", "Potency": "17.8 µM (active)"}
{"compound": "CCOCCc1nn2c(=O)cc(COC(=O)CNC(=O)c3ccc(C(C)(C)C)cc3)nc2s1", "activity change, negative = inhibition": -14.4}
{"compound": "CCOC(=O)c1scc(-c2ccccc2)c1S(=O)(=O)Nc1ccccc1F", "activity change, negative = inhibition": -1.54}
{"compound": "CC(C)C(=O)NC(=S)Nc1ccccc1F", "activity change, negative = inhibition": -28.6}
{"compound": "Cc1nn(C(C)C(=O)Nc2ccc(C(C)C)cc2)c(=O)c2c1sc1ccccc12", "note": "(configuration not stated)", "activity change, negative = inhibition": -4.07}
{"compound": "COc1ccc(-c2nc(CS(=O)CC(=O)N3CCc4ccccc4C3)c(C)o2)cc1", "note": "(configuration not stated)", "Potency": "2 µM (active)"}
{"compound": "O=C(O)CC1=C(Nc2ccccc2)C(=O)N(c2ccccc2)C1c1ccc(Cl)cc1", "note": "(configuration not stated)", "Potency": "39.8 µM (active)"}
{"compound": "CN(Cc1cccs1)C(=O)Cc1c[nH]c2ccccc12", "activity change, negative = inhibition": 1.04}
{"compound": "CC(=O)N1CCN(CCN=CC2=C(O)CC(C)(C)CC2=O)CC1", "Potency": "28.2 µM (active)"}
{"compound": "CCOC(=O)C1(Cc2ccccc2C)CCCN(S(C)(=O)=O)C1", "note": "(configuration not stated)", "activity change, negative = inhibition": 4.13}
{"compound": "O=S(=O)(c1ccccc1)c1nc(-c2ccccc2)oc1NCCCN1CCOCC1", "activity change, negative = inhibition": -7}
{"compound": "Cc1cc(C)cc(NS(=O)(=O)c2ccc(-c3cc(C)no3)s2)c1", "activity change, negative = inhibition": -1.74}
{"compound": "COc1ccc(N2CCN(C(=O)CSCc3nc(-c4ccccc4Cl)oc3C)CC2)cc1", "activity change, negative = inhibition": -8.12}
{"compound": "O=C(CCS(=O)(=O)c1ccccc1Cl)Nc1ccc(S(=O)(=O)Nc2ncccn2)cc1", "Potency": "14.1 µM (active)"}
{"compound": "O=C(CCN1CCCCC1)NCC(=O)Nc1ccc(Br)cc1C(=O)c1ccccc1", "activity change, negative = inhibition": -5.15}
{"compound": "COC(=O)c1ccc(CSc2ccccc2C)o1", "activity change, negative = inhibition": 8.62}
{"compound": "O=C1N[C@@H](Cc2ccccc2)C(=O)N2[C@H]1C[C@]1(Br)c3ccccc3N(S(=O)(=O)c3ccccc3)[C@H]21", "Potency": "22.4 µM (active)"}
{"compound": "Cc1cccc(C(=O)Nc2nnc(Cc3c[nH]c4ccccc34)s2)c1", "activity change, negative = inhibition": -26.9}
{"compound": "Cc1c(C(=O)N(C)C)sc2c1c(=O)n(-c1ccc(F)cc1)c(=O)n2CC(=O)N(C)c1ccccc1", "activity change, negative = inhibition": 9.3}
{"compound": "CCC(C)c1ccc2oc(-c3ccc(NC(=O)c4cc5ccccc5o4)cc3)nc2c1", "note": "(configuration not stated)", "activity change, negative = inhibition": 0.847}
{"compound": "O=C(NCc1ccc(Cl)c(Cl)c1)c1cccnc1", "activity change, negative = inhibition": 10}
{"compound": "O=C(CSc1nnnn1-c1ccccc1)NCc1ccco1", "Potency": "79.4 µM (active)"}
{"compound": "O=C(NC1CCCC1)c1cc(-c2ccccc2)on1", "activity change, negative = inhibition": 3.07}
{"compound": "CSCCC1NC2(C(=O)Nc3ccc(Cl)cc32)[C@@H]2C(=O)N(C3CCCC3)C(=O)[C@H]12", "note": "(some centres not stated)", "Potency": "31.6 µM (active)"}
{"compound": "CCOc1ccc(/C=C(\\C#N)c2nc3ccccc3c(=O)[nH]2)cc1OC", "activity change, negative = inhibition": 1.74}
{"compound": "CC(C)N(C(=O)CN1CCN(S(=O)(=O)c2ccc(Br)s2)CC1)C(C)C", "activity change, negative = inhibition": 3.3}
{"compound": "CN(CC(=O)Nc1cccc(C(F)(F)F)c1)S(=O)(=O)c1cccs1", "activity change, negative = inhibition": -0.406}
{"compound": "CCOC(=O)c1ccc(-c2ccc(/C=C(\\C#N)C(=O)Nc3ccc(C)cc3)o2)cc1", "activity change, negative = inhibition": 7.23}
{"compound": "Cc1ccc(/C=C/C(=O)Nc2ccc([N+](=O)[O-])c(NC(=O)/C=C/c3ccc(C)o3)c2)o1", "Potency": "22.4 µM (active)"}
{"compound": "Cn1nnnc1SCCCNCc1cccc(OCc2ccc(Cl)cc2)c1", "activity change, negative = inhibition": -0.443}
{"compound": "COC(=O)c1ccc(-c2c(-c3ccccc3)ncc3cc(OC)c(OC)cc23)cc1", "Potency": "14.1 µM (active)"}
{"compound": "Cc1cccc(NC(=O)CSc2nnc(CNC(=O)c3cccc(C)c3)n2-c2ccccc2)c1", "activity change, negative = inhibition": 7.13}
{"compound": "CCOc1cc(-c2nnc(SCC(=O)NC3CCCC3)nc2-c2ccc(OC)c(OCC)c2)ccc1OC", "activity change, negative = inhibition": -5.17}
{"compound": "CCOc1ccc(CNC(=O)c2ccc(CS(=O)c3ccccc3)o2)cc1", "note": "(configuration not stated)", "activity change, negative = inhibition": 0.329}
{"compound": "CCN(CC)c1ccc(C(=O)NNC(=O)CCc2nc3ccccc3c(=O)[nH]2)cc1", "activity change, negative = inhibition": 1.8}
{"compound": "CCOC(=O)c1ccc(NC(=O)C2CC(=O)N(c3ccc(C(C)C)cc3)C2)cc1", "note": "(configuration not stated)", "activity change, negative = inhibition": 44.8}
{"compound": "Cc1ccc(NC(=O)CCCNC(=O)c2ccc(Cl)cc2)cc1S(=O)(=O)N1CCCCC1", "activity change, negative = inhibition": -0.386}
{"compound": "CCOc1ccc(CNC(=O)c2cc(=O)[nH]c3ccc(S(=O)(=O)N4CCCCC4)cc23)cc1", "activity change, negative = inhibition": 8.92}
{"compound": "CCOC(=O)c1ccc(N2C(=O)CC(Sc3nc(O)c(CC)c(=O)[nH]3)C2=O)cc1", "note": "(configuration not stated)", "activity change, negative = inhibition": 0}
{"compound": "CCCCn1c(SCC(=O)N2CCC(C(=O)OCC)CC2)nc2cc(S(N)(=O)=O)ccc21", "activity change, negative = inhibition": -11.3}
{"compound": "CCOc1cccc2c1N[C@@H](c1ccc(C(=O)O)cc1)[C@H]1CC=C[C@@H]21", "Potency": "7.08 µM (active)"}
{"compound": "COc1ccc(-c2nn3c(-c4ccc(OC)cc4)nnc3c3ccccc23)cc1", "activity change, negative = inhibition": 8.01}
{"compound": "Cc1cccc(NC(=O)Cn2cc(S(=O)(=O)Cc3ccccc3Cl)c3ccccc32)c1", "activity change, negative = inhibition": 9.01}
{"compound": "CCNC(=S)N1CCN(CCN=CC2=C(O)CC(C)(C)CC2=O)CC1", "activity change, negative = inhibition": -20.2}
{"compound": "CCCCCn1c(=O)[nH]c2cc(C(=O)Nc3ccc(F)cc3)ccc2c1=O", "activity change, negative = inhibition": 15.7}
{"compound": "O=C(CCl)N(Cc1cccc([N+](=O)[O-])c1)c1cccc(Cl)c1", "Potency": "2.51 µM (active)"}
{"compound": "COC(=O)c1cc(NC(=O)CCc2c(C)nc3c4c(C)cc(C)nc4nn3c2C)cc(C(=O)OC)c1", "activity change, negative = inhibition": -4.76}
{"compound": "Cc1cc(=O)[nH]c(N/N=C/c2c(C)nn(-c3ccccc3Cl)c2Cl)n1", "activity change, negative = inhibition": -10.1}
{"compound": "Oc1ccc2ccccc2c1N=Nc1nccs1", "Potency": "17.8 µM (active)"}
{"compound": "Cc1ccc(NC(=O)c2cccnc2C(=O)Nc2ccc(C)cc2)cc1", "activity change, negative = inhibition": -0.158}
{"compound": "CC1CCCN(c2csc3ccc(F)cc3c2=O)C1", "note": "(configuration not stated)", "activity change, negative = inhibition": -10.8}
{"compound": "CCc1cccc(C)c1NC(=O)CSc1nnc(-c2ccco2)n1N", "activity change, negative = inhibition": 1.38}
{"compound": "CCN(CC)S(=O)(=O)c1ccc2c(c1)c(=O)c(C(=O)N1CCN(c3cccc(Cl)c3)CC1)cn2C", "activity change, negative = inhibition": -3.45}
{"compound": "O=C(NCc1ccco1)c1ccc(Cn2c(=O)c3sccc3n(Cc3ccc(F)cc3)c2=O)cc1", "activity change, negative = inhibition": 1.62}
